Assay outcomes from PubChem.
Shown are actives, neighbours in structure and some others; about 3% of the full set was active somewhere.
Nrf2 activator: qHTS of Nrf2 Activators; AREc32 ARE-luciferase reporter (MCF7-derived line), luminescence, 24 h; Potency, µM (titrated, usually from 46.1 µM), for the others: top-dose activation, most hits filed as activators; 410,000 tested, 0.31% active; note: potency is the fitted concentration of half-maximal effect; % of control where 0% means no effect; nearly all actives have a fitted effect of over 65% in size
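AREc32 cells carrying an ARE-driven firefly luciferase, 1000 cells/well in OPTI-MEM with 5% FBS, dosed after overnight attachment and incubated 24 hr at 37 deg C. Steady-Glo luminescence read after 30 min at RT.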
D3 ag: qHTS of D3 Dopamine Receptor Agonist: qHTS; D3R DiscoveRx beta-arrestin cells, luminescence, 90 min; max activation, %; 410,000 tested, 0.58% active; AID 652048, 2013; in the data active = max activation above about 30%; note: 0% is about no effect
Target sequence (P35462 whole entry, looked up): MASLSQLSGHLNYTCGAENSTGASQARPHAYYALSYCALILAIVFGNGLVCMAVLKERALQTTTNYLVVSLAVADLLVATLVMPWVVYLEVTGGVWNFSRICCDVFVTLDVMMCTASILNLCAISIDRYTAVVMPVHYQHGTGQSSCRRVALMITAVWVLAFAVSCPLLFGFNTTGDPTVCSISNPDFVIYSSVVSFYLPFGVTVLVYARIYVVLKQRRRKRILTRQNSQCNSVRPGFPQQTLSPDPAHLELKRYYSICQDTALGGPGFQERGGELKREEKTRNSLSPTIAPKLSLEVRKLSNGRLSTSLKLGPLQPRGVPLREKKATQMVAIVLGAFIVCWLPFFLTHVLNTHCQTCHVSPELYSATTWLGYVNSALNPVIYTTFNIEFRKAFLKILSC
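Cells at 1500/well, incubated overnight, then treated with pinned compounds (dopamine as control) for 90 min at 37 degrees C. DiscoveRx reagent added for 30 - 60 minutes at room temperature; luminescence read.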
D3 antag: qHTS of D3 Dopamine Receptor Antagonist: qHTS; 360,000 tested, 2.5% active; max response, negative = inhibition, %; D(3) dopamine receptor (Homo sapiens), P35462; D3R cells, DiscoveRx beta-arrestin luminescence, antagonist mode; hits give low values; AID 652054, 2013; in the data active = max response below about -50%; inconclusive = no clear call, values can overlap the other calls; note: % is set by controls: 0 for no effect and ±100 for the full control effect
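Cells expressing the human receptor were seeded at 1500 cells/well, incubated overnight at 37 degrees C in 5% CO2, then exposed to library compounds with dopamine controls for 90 minutes at 37 degrees C before luminescent detection.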
GRP78 ERSR act: qHTS for Inducers of the Endoplasmic Reticulum Stress Response (ERSR) in Human Glioma: qHTS. U87-MG GRP78 promoter luciferase reporter, 16 h. Potency, µM, for inactives: at the top dose activation, usual class: activators. 420,000 tested, 0.02% active; note: potency is the fitted concentration of half-maximal effect; series mostly up to about 76 µM; % of control where 0% means no effect; nearly all actives have a fitted effect of over 35% in size
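ERSR induction read as luciferase luminescence (Bright-Glo, 10 min at room temperature) in stably transfected human U87-MG glioma cells exposed to compounds for 16 h, using GRP78 as sensor.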
* = called active by the depositor; ? = inconclusive; . = no result given. Unless noted, calls come from the whole dose curve; as a rule, active = well fitted curve in the direction sought with a large enough effect; inconclusive = small, poorly fitted or top-dose-only effect, or another doubt; inactive = no such curve, though single readings can be large; an effect the other way counts as inactive or inconclusive.

SMILES | Nrf2 activator | D3 ag | D3 antag | GRP78 ERSR act
CCCCOC(=O)c1ccc(Nc2ncnc3nc[nH]c23)cc1 | 0% | -1 | -22 | 2%
COc1cc2c(cc1OC)[C@H](Cc1ccc(O)cc1)NCC2 | 6% | -24 | -62* | -14%
CC(CN1CCN(CC(C)C(=O)c2ccccc2)CC1)C(=O)c1ccccc1 (centres undefined) | 11% | -13 | -59* | -6%
CN(Cc1ccc(C#CCCO)cc1)CC1CCCN(CCc2ccc(Cl)cc2)C1 (centres undefined) | 3% | -4 | -5 | -1%
CCOC(=O)c1cnc2ccc(OCC)cc2c1NCc1ccccc1 | 1% | 48* | 15 | -1%
O=C(CN1CC(=O)Oc2ccccc21)OCC(=O)c1cccc(Br)c1 | 13µM* | -4 | -17 | -2%
O=C(/C=C/c1cccs1)N1CCC2(CC1)Oc1ccc(Cl)cc1C(=O)C21CC(c2cccnc2)=NO1 (centres undefined) | -1% | 37* | 80 | -3%
c1ccc(-c2noc(-c3cccc4ccccc34)n2)cc1 | 1.6µM* | -10 | 15 | -3%
Cc1nc(NCc2ccco2)nc2c1C(=O)CC(C)C2 (centres undefined) | 2µM* | 0 | -9 | -3%
CCCNC(=O)c1nnsc1S(=O)c1ccc(Cl)cc1 (centres undefined) | -2% | -21 | -78* | -12%
COC(=O)c1ccc(-c2nc(CN3CCCN(C(=O)c4ccco4)CC3)c(C)o2)cc1 | 0% | -1 | 4 | -1%
C[C@@H](C(=O)O)c1ccc(C2CCCCC2)c2ccccc12 | . | . | . | -4%
O=Nc1ccc(O)c2ncccc12 | ? | -13 | ? | -12%
CCOC(=O)c1[nH]c2ccc(OC)cc2c1NC(=O)CCN1CCSCC1 | 1% | 0 | -7 | -5%
O=C(CN1CCC(n2nnc3cc(F)ccc32)CC1)N1CCCc2ccccc21 | 0% | 0 | -54* | -4%
COc1ccccc1CN1CCOc2ccc(CN3CCC(Oc4cccnc4)CC3)cc2C1 | . | . | . | -2%
O=C(/C=C/c1ccco1)NCCc1ccc(F)cc1 | 14µM* | 6 | -11 | 5%
O=C(Nc1nccs1)c1nc[nH]c1C(=O)N1CCN(c2ccccc2)CC1 | -1% | 31* | -9 | -2%
Nc1c2c(nc3ccc(Br)cc13)N(c1ccccc1)CC2 | 5% | -6 | -5 | 5%
O=C(Nc1cccc(Cl)c1)NC1CC2CCC(C1)N2Cc1cccs1 (centres undefined) | 0% | 0 | -98* | -4%
COc1cccc(C(=O)Nc2c(C(=O)NC(C)(C)C)oc3ccccc23)c1 | 0% | -4 | . | -4%
O=[N+]([O-])c1cccc(-c2ccc(CN3CCN(c4ccccc4)CC3)o2)c1 | 3% | 11 | ? | -3%
Cc1ccc(Cc2cnc(N3C(=N)SC(c4ccccc4)C3=O)s2)cc1 (centres undefined) | 4% | 2 | -11 | 5%
O=c1ccc2c(-c3ccccc3)c3ccc(O)cc3oc-2c1 | -1% | 12 | 33 | 2%
Cc1ccc2c(c1)C(=O)C(=O)N2Cc1ccc(C(F)(F)F)cc1 | -1% | -30 | -51* | -1%
SMILES | Nrf2 activator | D3 ag | D3 antag | GRP78 ERSR act
CCC1(C2CCN(C(=O)c3ccccc3C)CC2)NC(=O)N(CCc2scnc2C)C1=O (centres undefined) | . | . | . | -5%
CCOc1cc2c(cc1OCC)C(CC(=O)O)N(C(=O)Nc1ccc(Br)c(C)c1)CC2 (centres undefined) | 0% | -5 | . | 1%
CCCS(=O)(=O)c1ncc(Cl)c(C(=O)Nc2sc3c(c2C(=O)NCC)CCCC3)n1 | . | . | . | -5%
CCC1Oc2ccccc2N(CC(=O)NCCN2CCc3ccccc3C2)C1=O (centres undefined) | 0% | -28 | -53* | -2%
O=C(Nc1ccccc1OC(=O)c1ccc(Cl)cc1)c1ccc(Cl)cc1 | ? | -1 | -3 | 9%
Cc1ccc2nc(COc3cccc(NC(=O)COc4ccccc4F)c3)cc(=O)n2c1 | 6% | 7 | . | 0%
O=C(CNC1CCN(Cc2ccccc2)CC1)Nc1ccc(S(=O)(=O)N2CCCCC2)cc1 | 0% | -20 | -82* | -4%
O=C1C=CC(=O)c2c(O)c(Cl)c(Cl)c(O)c21 | . | . | . | -4%
COc1ccccc1N1C(=O)C(Cl)=C(Nc2ccccc2O)C1=O | 13µM* | 2 | -1 | 1%
CC(C)Oc1ccc(CNC(=O)C2CCN(Cc3cc4ccccc4n3Cc3ccccc3)CC2)cc1 | -1% | -12 | . | -4%
CCOc1cccc(CN2CCN(c3cccc(C(F)(F)F)c3)CC2)c1O | 0% | -60 | -96* | -3%
Cc1c(C(=O)Nc2ccc(S(=O)(=O)N(C)C3CCN(C)CC3)cc2)oc2c(Cl)cccc12 | -1% | -11 | -66* | -12%
CCOC(=O)C(CC)/C(C)=N/NC(=O)c1ccc([N+](=O)[O-])cc1 (centres undefined) | 0% | -4 | -64* | 1%
O=C(NC1CC1)[C@@H]1C[C@H](Sc2nc3ccccc3[nH]2)CN1CC1CCCCC1 | . | . | . | -4%
COc1ccc(/C=N/NC(=O)c2ccc3c(c2)OCCO3)cc1[N+](=O)[O-] | 2% | -1 | ? | -1%
CC(C)(C)C1CCc2c(C(=O)N/N=C/c3cccs3)csc2C1 (centres undefined) | 0% | 32* | ? | ?
Cc1c(C(=O)c2ccc(Cl)c(Cl)c2)cnc2cc3c(cc12)OCO3 | 0% | 2 | -56* | -2%
CCCn1cc(S(=O)(=O)CC(=O)NC2CCCCC2)c2ccccc21 | 0% | -25 | -66* | -2%
CCC(C)c1ccc(OCCN2CCCC2)cc1 (centres undefined) | -1% | 1 | -78* | 1%
O=C(CCSc1ccc(Br)cc1)c1ccc(O)cc1 | 16µM* | 1 | 11 | -9%
CCN1C(=O)CC(CC(=O)N2CCC(c3nc4ccc(F)cc4[nH]3)CC2)(c2ccccc2C)C1=O (centres undefined) | . | . | . | -6%
O=C(CCNC(=O)c1ccc(Cl)cc1)NCC(c1ccco1)N1CCCCC1 (centres undefined) | 0% | -1 | 0 | -2%
COc1ccc(/C=N/NC(=O)Cn2nc([N+](=O)[O-])cc2C)c(OC)c1OC | 2% | -6 | -14 | -2%
COc1ccc(-c2c(C)nn3c4c(cnc23)C(=O)CC(c2ccc(C)cc2)C4)cc1 (centres undefined) | -1% | -7 | . | -2%
Fc1ccccc1N1CCN(Cc2nc(-c3ccccc3)no2)CC1 | 1% | -10 | ? | 0%
O=C(CN1CCN(Cc2ccc(Cl)cc2)C1=O)NCCCN1CCN(c2ccc(F)cc2)CC1 | 2% | -48 | -66* | 0%
O=C(N/N=C/c1cc(Cl)cc([N+](=O)[O-])c1O)c1cc(-c2ccccn2)nc2ccccc12 | 5% | -20 | -61* | -4%
